Mdm2-MdmX inh: human Mdm2/MdmX binding inhibition; O15151+Q00987; SaOS-2 split-luciferase Mdm2/MdmX complementation, luminescence; inhibition, % at 8 µM; 330,000 tested, 3% active; AID 485346;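 active = inhibition of at least 50% at 8 µM in the primary screen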
Beta apoptosis: blocks beta cell apoptosis; INS-1E cytokine-induced death, ATP luminescence, 48 h; percent of positive-control rescue, neutral wells zero; protection from apoptosis, % (test concentration not listed); 300,000 tested, 0.8% active;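 active = Every replicate reaches about 75%, or at least half do and their mean reaches it too, limit read from the data; inconclusive = At least half of replicates reach the limit but their mean does not; inactive = Under half of replicates reach the limit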;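 note: 0% = cytokine-treated negative control wells and 100% = positive control rescue; higher means more ATP so stronger rescue from cytokine killing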
CSC inhib: blocks cancer stem cells | cancer stem cell-like cells viability, luminescence | inhibition, % at 7.5 µM | 300,000 tested, 1.1% active | AID 2717; in the data active = inhibition above about 75%; inconclusive = no clear call, values can overlap the other calls; tested in HMLE shEcad cells
Shn3 3UTR inh: reduces Shn3 3'UTR luciferase signal in osteoblasts; Clone20 osteoblast Shn3 3'UTR firefly luciferase, 24 h; 360,000 tested, 0.52% active; inhibition, % at 12.5 µM;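 active = mean inhibition of at least 75% with every replicate also reaching 75%; inconclusive = mean inhibition at least 75% but some replicate below; inactive = mean inhibition below 75%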;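 note: 0% = median of neutral control wells and 100% = pilot-screen positive control compound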
Gli-Sufu antag: blocks Gli-Sufu signaling in a luciferase reporter. Sufu-KO-LIGHT fibroblasts, Gli luciferase reporter luminescence. inhibition, % at 5 µM. 340,000 tested, 0.74% active;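 active = inhibition above about 55%, limit read from the data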;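 note: 0% = DMSO-treated cells and 100% = wells with medium but no cells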
PAX8 inh HTS: lowers PAX8-driven luciferase in RMG-I cells; RMG-I TPO-luciferase reporter, SteadyGlo, 24 h; inhibition, % at 12.6 µM; 360,000 tested, 1.2% active; AID 652154;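 active = mean replicate inhibition at least 60% with every replicate also reaching 60%; inconclusive = only one of the two criteria is met; inactive = mean below 60% and not all replicates reaching 60%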;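 note: luciferase light reporting Pax8 driven TPO promoter activity; plate controls were median of neutral control wells for no effect and mitoxantrone controls for full effect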
Mdm2-MdmX conf: confirmation of human Mdm2/MdmX interaction inhibitors; shares compounds with Mdm2-MdmX inh; Mdm2-MdmX binding, luminescent assay; inhibition, % at 8 µM; 10,000 tested, 55% active; AID 489028; in the data active = inhibition above about 40%
FLuc counter: inhibits full-length luciferase, flagging false Mdm2/MdmX hits | shares compounds with Mdm2-MdmX inh | SaOS-2 full-length luciferase counterscreen, luminescence | inhibition, % at 8 µM | 6,200 tested, 77% active;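 active = mean inhibition at 8 µM reaching about 37%, which flags the compound as non-specific, limit read from the data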;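 note: p53-null SaOS-2 cells with luciferase driven by a doxycycline-inducible promoter; compound on cells about two nights before reading with doxycycline added after day one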
The depositor's hits bear a star; u = inconclusive; x = no result shown. Sampled rows, rich in hits. Any-hit rate of the full collection: about 4%.

SMILES | Mdm2-MdmX inh | Beta apoptosis | CSC inhib | Shn3 3UTR inh | Gli-Sufu antag | PAX8 inh HTS | Mdm2-MdmX conf | FLuc counter
COC(=O)[C@@H]1[C@@H](C#N)C2(c3ccccc3-c3ccccc32)N(c2ccc(Cl)cc2)N1C#N | 60* | -10 | 105* | 60 | 12 | 12 | 50* | 33
Cc1cc(NC(=O)COc2ccccc2C)ccc1NC(=O)c1ccco1 | 5 | 1 | 7 | 12 | -23 | -19 | x | x
O=C(Nc1cccc(S(=O)(=O)N2CCCCC2)c1)c1ccccc1NS(=O)(=O)c1ccc(F)cc1 | 89* | 52 | 50 | 21 | -24 | 27 | 71* | 111*
CCC(=O)N1CC2(C1)[C@H](c1ccc(-c3ccc(F)cc3)cc1)[C@H](CO)N2C(=O)CC | x | x | x | x | x | 9 | x | x
c1ccc(CNc2c3ccccc3nc3ccccc23)cc1 | 70* | 98* | 52 | 69 | 7 | 13 | 30 | 61*
O=C(Nc1ccc(Cl)cc1)N1CCCN(Cc2ccc(F)cc2)C1 | 53* | 2 | 11 | -7 | 12 | x | 29 | x
CCn1cc(C(=O)NCc2ccco2)c(=O)c2cc(S(=O)(=O)N3CCc4ccccc4C3)ccc21 | 24 | 5 | 42 | 12 | -3 | 36 | x | x
O=C(Nc1ccc(Cl)cc1Cl)NC1CCN(S(=O)(=O)c2ccc(F)cc2)CC1 | 51* | 7 | 60 | 5 | 5 | 28 | 42* | 59*
CO[C@H]1CN(C)C(=O)c2cc(NC(=O)c3ccccc3F)ccc2OC[C@@H](C)N(C)C[C@@H]1C | x | x | x | x | x | 5 | x | x
Cn1nnc2c[n+](CC(=O)c3ccc(Cl)cc3)cc(Br)c21 | 48 | -7 | 16 | -5 | 6 | 21 | x | x
Cc1cccc(N2CCN(C(=O)c3c(-c4ccccc4Cl)noc3C)CC2)c1C | 59* | 28 | 60 | 14 | x | 34 | 76* | 71*
COc1ccccc1NC(=O)c1[nH]c(C)c(C(C)=O)c1C | 19 | -1 | -18 | -26 | 19 | x | x | x
CCCCN1C(=O)C(O)(CC(=O)c2c(C)n[nH]c2C)c2cc(Br)ccc21 (stereo not given) | 7 | -4 | -6 | -14 | 2 | 16 | x | x
COC(=O)c1cc(=O)n(Cc2ccc3c(c2)OCO3)c(=Nc2ccc(F)cc2)s1 | 57* | 1 | 43 | -5 | 0 | -14 | 31 | x
C=CCn1c(SCC(=O)Nc2sccc2C(N)=O)nc2ccc(Cl)cc2c1=O | 35 | 25 | 3 | 75 | 9 | x | x | x
Cc1ccc2c(c1)c1c(n2CC(O)Cn2c(C)nc3ccccc32)/C(=N\O)CCC1 (stereo not given) | 60* | 1 | 39 | 17 | -11 | x | 6 | x
CCc1c(C)nc2ccc(Br)cc2c1SCCC#N | 67* | -8 | 2 | 12 | 6 | -3 | 59* | 23
C[C@@H]1CCCCO[C@H](CN(C)C(=O)C2CCCCC2)[C@@H](C)CN([C@@H](C)CO)C(=O)c2cc(NC(=O)Nc3cccc4ccccc34)ccc2O1 | x | x | x | x | x | 59 | x | x
Cc1cc(C)n2nc(N)c(N=Nc3ccc4c(c3)OCO4)c2n1 | 57* | 4 | -5 | -28 | 33 | -12 | -26 | x
COc1ccc(CN(C)C[C@@H]2OCCCC[C@@H](C)Oc3ccc(NS(=O)(=O)c4ccccc4)cc3C(=O)N([C@H](C)CO)C[C@H]2C)cc1 | x | x | x | x | x | -12 | x | x
COc1cc(CNC2CCCC2)cc(Cl)c1OCc1ccccc1Cl | 52* | u | 80* | 34 | -1 | x | 35 | x
O=C(Nc1cccnc1Cl)c1cc(-c2ccc(Cl)cc2)on1 | 54* | 2 | 0 | -24 | 35 | -10 | -2 | x
CC(=O)N1CCC2(CC1)C/C(=N\NC(=S)Nc1ccc(C)cc1)c1cc(O)ccc1O2 | 75* | 6 | 17 | -16 | 7 | 15 | 40* | 93*
COc1ncc(-c2ccc3c(c2)S(=O)(=O)c2cccc(C(=O)O)c2C3=O)cn1 | 13 | -1 | -13 | 8 | -5 | -6 | x | x
CCCN1C(=O)C(=O)c2cc(Cl)ccc21 | 73* | -12 | 10 | 0 | 4 | 24 | 67* | 45*
SMILES | Mdm2-MdmX inh | Beta apoptosis | CSC inhib | Shn3 3UTR inh | Gli-Sufu antag | PAX8 inh HTS | Mdm2-MdmX conf | FLuc counter
CCN1CCN(c2ccc(S(=O)(=O)N3CCCCC3)cc2NC(=O)Cc2ccccc2)CC1 | 11 | -4 | -9 | -18 | 6 | 9 | x | x
CC=Cc1ccc2n(c1=O)C[C@@H]1[C@@H](CO)[C@H](C(=O)N3CCc4ccccc4C3)[C@H]2N1Cc1ccncc1 (mixture of isomers) | x | x | x | x | x | 13 | x | x
O=c1c2ccccc2nc(-c2ccccc2Cl)n1O | 30 | -2 | -9 | 0 | -2 | 6 | x | x
CO[C@@H]1CN(C)C(=O)c2cc(NC(=O)C3CCC3)ccc2OC[C@@H](C)N(S(=O)(=O)c2ccc(Cl)cc2)C[C@H]1C | x | x | x | x | x | -5 | x | x
COc1ccc(C(=O)NNC(=O)c2ccccn2)cc1 | 98* | 0 | 16 | 65 | -54 | 104* | 94* | 22
COC(=O)c1ccc(C(=O)OC)c(NC(=O)CSc2nc(-c3ccco3)cc(C(F)(F)F)n2)c1 | x | x | x | 42 | 5 | x | x | x
O=c1cc(-c2ccccc2Cl)oc2c([N+](=O)[O-])c(O)cc(O)c12 | 83* | 9 | 1 | -3 | 6 | -100 | 76* | 21
COc1ccc(NC(=O)N[C@@H]2C=C[C@H](CC(=O)NC3CCCCC3)O[C@H]2CO)cc1 | x | x | x | x | x | 1 | x | x
CCC1CSC(Nc2ccc(C(=O)/C=C/c3ccc(Br)cc3)cc2)=N1 (stereo not given) | 59* | 31 | 79* | 36 | 37 | -6 | 21 | x
Cc1cc(NC(=O)CSc2nc(-c3ccco3)cc(C(F)(F)F)n2)n(-c2ccccc2)n1 | 54* | 6 | 52 | 14 | 2 | x | 56* | 54*
CC(=O)NCc1ccc(C(=O)CCl)cc1 | -4 | -33 | -1 | 3 | -11 | -8 | x | x
COc1ccc(-c2oc3cccnc3c2C#CC2(O)CCCCC2)cc1 | 52* | 3 | 36 | 15 | -2 | -6 | 39 | x
COc1cc(CNCCO)cc(Cl)c1OCc1ccc(Cl)cc1Cl | 51* | 108* | 7 | 11 | 9 | 25 | 49* | 85*
C[C@@H]1CCCCO[C@H](CN(C)S(=O)(=O)c2ccccc2)[C@@H](C)CN([C@H](C)CO)C(=O)c2cc(NC(=O)CCC(F)(F)F)ccc2O1 | x | x | x | x | x | -6 | x | x
CCN1CCN(C(c2ccccc2)c2sc3nc(C)nn3c2O)CC1 (stereo not given) | 4 | -7 | 6 | 0 | 3 | 10 | x | x
CC(=O)C(C(c1ccccc1)c1c[nH]c2ccccc12)[N+](=O)[O-] (stereo not given) | 53* | -2 | 71 | -1 | 1 | 22 | 61* | 57*
CN1C(=O)Nc2cccc3cccc1c23 | 52* | 3 | 6 | -5 | 40 | -12 | 25 | x
C[C@H]1CCCCO[C@H](CN(C)C(=O)c2ccncc2)[C@@H](C)CN([C@@H](C)CO)C(=O)c2cc(NC(=O)Cc3ccccc3)ccc2O1 | x | x | x | x | x | 5 | x | x
CCCC#Cc1ccc([C@@H]2[C@@H](CO)N3CCCCN(S(=O)(=O)Cc4ccccc4)C[C@@H]23)cc1 | x | x | x | x | x | -8 | x | x
Cc1cc(C(=O)OCC(=O)Nc2ccc(F)cc2[N+](=O)[O-])c2ccccc2n1 | 52* | 3 | -13 | 2 | 12 | 19 | 51* | 100*
